Source: PubChem BioAssay (several laboratories)
In the library only some 5.4% were active in any assay of this set; here they are far more common.
ALR inh: inhibitors of human ALR sulfhydryl oxidase, primary screen, biochemical, H2O2 detection, HRP-luminol luminescence, single point; FAD-linked sulfhydryl oxidase ALR (Homo sapiens), P55789; purified ALR, DTT oxidation; inhibition, % (concentration not given with the values); actives 3.8% (n = 290,000); AID 485317, 2010;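 active = mean replicate inhibition above about 79%, with every replicate also reaching it, limit read from the data; inconclusive = only one of the two criteria met; inactive = mean below limit and not every replicate reaching it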
Target sequence (P55789 whole entry, looked up): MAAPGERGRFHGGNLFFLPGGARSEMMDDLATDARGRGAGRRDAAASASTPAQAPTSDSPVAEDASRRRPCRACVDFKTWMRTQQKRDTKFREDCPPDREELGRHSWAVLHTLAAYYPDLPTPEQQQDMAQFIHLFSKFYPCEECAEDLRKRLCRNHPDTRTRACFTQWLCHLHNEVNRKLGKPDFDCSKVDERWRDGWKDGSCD
Calb FLC: C. albicans growth inhibition with fluconazole, primary screen, CaCi-2 strain, Alamar Blue fluorescence. C. albicans CaCi-2 (fluconazole-resistant clinical isolate) + fluconazole, 48 h. growth inhibition, % (no concentration beside the values). AID 1979, 2009. actives 0.57% (n = 300,000);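 active = growth inhibition above about 58% in most replicates, limit read from the data, passing the limit was not always enough; inconclusive = exactly half the replicates above a set limit; inactive = most replicates below a set limit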;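 also: all wells also contain fluconazole at 8 µg/ml as a sub-toxic cotreatment; 0% = median of DMSO wells and 100% = median of geldanamycin control wells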
PP5 primary: PP5 phosphatase inhibitors, primary screen, biochemical, fluorescence; Serine/threonine-protein phosphatase 5 (Homo sapiens), P53041; actives 0.18% (n = 320,000); inhibition, % at 6.7 µM; purified PP5c, OMFP substrate fluorescence;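 active = inhibition above the campaign's mean inhibition across all tested compounds plus 3 SD, cut at about 9.5% in these data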;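 also: 0% = DMSO only and 100% = 100 µM cantharidin control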
PP1 inh: PP1-alpha phosphatase inhibitors, primary screen, counter-screen for PP5 inhibitor project, biochemical, fluorescence, OMFP substrate, single point. inhibition, % at 6.7 µM. purified PP1alpha. AID 2235, 2010. Serine/threonine-protein phosphatase PP1-alpha catalytic subunit (Homo sapiens), P62136. actives 0.9% (n = 320,000);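 active = inhibition above the mean inhibition of all tested compounds plus 3 SD, computed separately for each screening campaign, cut at about 15% in these data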
Target sequence (P62136 whole entry, looked up): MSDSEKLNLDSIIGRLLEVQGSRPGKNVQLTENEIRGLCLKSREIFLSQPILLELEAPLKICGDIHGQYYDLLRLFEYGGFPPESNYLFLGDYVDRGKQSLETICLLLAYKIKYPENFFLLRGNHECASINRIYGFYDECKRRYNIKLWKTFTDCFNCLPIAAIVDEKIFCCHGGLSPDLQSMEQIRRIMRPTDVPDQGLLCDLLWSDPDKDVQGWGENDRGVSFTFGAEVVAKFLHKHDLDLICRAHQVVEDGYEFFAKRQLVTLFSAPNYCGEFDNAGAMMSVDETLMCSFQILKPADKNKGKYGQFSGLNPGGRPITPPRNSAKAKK
CSC inhib: cancer stem cell viability inhibitors, primary screen, luminescence; cancer stem cell-like cells viability; AID 2717, 2010; actives 1.1% (n = 300,000); inhibition, % at 7.5 µM; in the data active = inhibition above about 75%; inconclusive = no clear call, values can overlap the other calls; tested in HMLE shEcad cells
* marks the source's active call; other numbers are inactive results; ? = inconclusive; . = not tested or not shown; + = active, no number; ! = a repeat was not active.

SMILES	ALR inh	Calb FLC	PP5 primary	PP1 inh	CSC inhib
O=C(COC(=O)CSc1ccc([N+](=O)[O-])cc1)NCC1CCCO1 (stereo not given)	99*	9	.	.	16
COc1ccc(NC(=O)Nc2ccc3nonc3c2)cc1	-2	-6	1	2	-4
COc1ccc(N2CC(C(=O)N[C@H](C(=O)NC(C)c3ccccc3)C(C)C)CC2=O)cc1 (stereo not given in full)	-1	-3	-1	-5	-4
Cc1cccc(C2Nc3ccccc3C(=O)N2NC(=O)c2ccc([N+](=O)[O-])cc2)n1 (stereo not given)	-14	4	-2	1	-6
O=c1c(O[C@@H]2O[C@H](CO)C(O)C2O)c(-c2ccc(O)c(O)c2)oc2cc(O)cc(O)c12 (stereo not given in full)	100*	.	.	.	.
CCOc1ccc(CCNC(=O)CS(=O)Cc2nc(-c3ccc(C)cc3)oc2C)cc1OCC (stereo not given)	98*	-2	-1	0	-11
Cc1csc(NC(=O)CSc2nnc(C)c(=O)n2N)n1	99*	8	-2	-6	-9
CCOc1ccc(C(NC(=O)CC)c2c(O)ccc3ccccc23)cc1 (stereo not given)	-200	-41	1	-2	47
Cc1ccc(C(=O)NNC(=O)C2CC2)cc1Br	88*	2	-1	-2	1
NC(=O)COc1ccc(Nc2nnc(-c3ccc(O)cc3)c3ccccc23)cc1	99*	-3	-1	6	-11
O=C(Cc1cccs1)NNC(=O)C12CC3CC(CC(C3)C1)C2	-9	-33	-2	0	-6
Cc1ccc(/C=N/Nc2ccc3ccccc3n2)o1	99*	-43	0	3	-9
Cc1ccc(NC2=NCC(Cc3ccc(Br)cc3)S2)cc1 (stereo not given)	-1	-46	3	13	89*
S=C(Nc1ccccc1)N1CCCCC1	-5	13	-1	-3	-10
CCOc1cc(/C=N/NC(=O)c2ccc(NC(=O)C3CC3)cc2)ccc1O	32	1	-1	-7	-4
CCOC(=O)c1ccc2[nH]c3c(c2c1)CCCC3	98*	-66	3	3	0
CCN(CC)S(=O)(=O)c1ccc(NC(=O)CSc2ncnc3ccccc23)cc1	98*	-1	1	-1	-13
CCCCCC(=O)NC(NC(=S)Nc1ccc(S(N)(=O)=O)cc1)C(Cl)(Cl)Cl (stereo not given)	17	1	2	0	-3
Cc1cc(C(F)F)n2nc(C(=O)Nc3ccc(F)cc3F)nc2n1	-12	-3	-1	-3	-7
N#Cc1ccccc1CSc1ccc(-c2nc3ccccc3[nH]2)cn1	-3	-17	0	-1	.
COc1ccc(OC)c(NC(=O)CCNC(=O)Cn2cnc3ccccc3c2=O)c1	15	-7	-1	-3	2
COc1cc(NC(=O)COc2ccccc2C)ccc1NC(=O)c1ccco1	-7	0	2	1	-1
CC1CCN(S(=O)(=O)c2ccc(C(=O)Nc3nnc(-c4ccco4)o3)cc2)CC1	9	21	1	15	17
COc1ccc(N2CCN(c3n[nH]c(N)n3)CC2)cc1	98*	8	2	-2	-8
C=CCNC(=S)N/N=C(\C)c1cccnc1	83*	-1	1	-4	4
SMILES	ALR inh	Calb FLC	PP5 primary	PP1 inh	CSC inhib
O=[N+]([O-])c1ccc(N2N=C(c3ccccc3)CC2c2ccccc2O)cc1 (stereo not given)	14	10	.	.	102*
CCCc1nn2c(N)c(/C=C3\C=Nc4ccccc43)c(=O)nc2s1	92*!	5	3	8	2
COc1cc(C2C(C(C)=O)=C(O)C(=O)N2c2ccc(Br)cn2)ccc1O (stereo not given)	21	18	-1	6	-15
CCc1nnc2sc(-c3ccc(NC(=O)CSc4ccc(Cl)cc4)cc3)nn12	-1	0	2	3	-13
Cc1cc(C)n(C(=O)CNC(=O)c2ccccc2Br)n1	-5	-6	-1	-4	-19
Fc1ccc(C2CC(c3ccco3)=NN2c2ccccc2)cc1 (stereo not given)	61	7	2	3	-5
COc1ccc(NCC(=O)N/N=C/C2CCCCC2)cc1	92*	-9	-1	-3	-13
O=C(/C=C/c1ccc([N+](=O)[O-])cc1)c1ccco1	9	5	3	2	0
CN(C)c1ccc(NC(=O)CSc2nc3ccccc3c(=O)n2CC2CCCO2)cc1 (stereo not given)	87*	-18	0	1	3
O=C(Nc1nc(=O)c2ccccc2s1)c1ccccc1	-1	87*	0	-11	7
COc1cccc(N2CCN(c3ccc4nnc(CCC(=O)Nc5ccccn5)n4n3)CC2)c1	95*	-4	3	-5	-17
CCN(CC)C(=O)CC(c1ccc(N(C)C)cc1)c1c(OC)cc(OC)c2ccc(=O)oc12 (stereo not given)	98*	2	0	1	-4
Nc1nc(SCC(=O)Nc2ccc(C(F)(F)F)cc2)[nH]c(=O)c1NC(=O)c1ccc(F)c(F)c1	-30	-4	0	-1	-12
Nc1ccc(C23CC4CC(CC(O)(C4)C2)C3)cc1	.	33	3	-3	5
COc1ccc(OC2C(=O)N(Cc3ccc4c(c3)OCO4)C2c2sccc2C)cc1 (stereo not given)	0	93*	4	2	117*
C=CCn1c(=N)n(CC(=O)c2ccc(Br)s2)c2ccccc21	1	-21	3	3	5
CCn1c(=O)cc(OCC(=O)NCCC(C)C)c2ccccc21	-13	-13	2	-3	-4
Cc1cccc(N2CCN(c3nc4nonc4nc3N3CCSCC3)CC2)n1	-8	?	1	0	-27
COc1ccc(NC(=S)N2CCC(c3nc4ccccc4[nH]3)CC2)c(OC)c1	-37	?	2	-5	-3
CC(C)N(C(=O)COC(=O)CNS(=O)(=O)c1ccccc1F)c1ccccc1	-14	-17	-2	-2	6
O=C1CC2(CCN(C(=O)c3ccc(Cl)cc3)CC2)Oc2ccccc21	-2	2	2	-4	-1
O=C(O)/C=C/C(=O)Nc1ccc(O)cc1	98*	7	3	1	-5
COc1ccc(CN2C=C3C(=O)C(C)(OC(=O)C4CCCC4)C(=O)C=C3C=C2c2ccsc2)cc1 (stereo not given)	-20	2	7	14	-7
CC(=O)Nc1ccc2c(c1)ncn2-c1ccccc1	-33	-17	-1	-4	3
CC1(C)Cc2ccccc2C(Nn2cnnc2)=N1	-4	-3	0	0	-3
